Sampled rows, rich in hits. Any-hit rate of the full collection: about 11%.
HCV inhibitor: HCV inhibition | Huh7.5.1 HCVcc-Cre infection, luciferase reporter, 44 h | 3.4% of 340,000 active | Potency, µM (highest dose often 41.8 µM), inactives show at the top dose activity change, negative = inhibition, actives largely listed as inhibitors | AID 651820; note: % is set by controls: 0 for no effect and ±100 for the full control effect
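Luciferase read-out (15 sec integration) after a 15 min room-temperature substrate step quantifies HCVcc-Cre infection. Cells, 1,000 per well, had compound added 4 h post-plating, then virus at ~0.5 moi, and were cultured 44 h.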
Pf growth 48h: P. falciparum growth inhibition at 48 hours (one generation). AID 504832. P. falciparum luciferase growth in erythrocytes, 48 h. 5.9% of 310,000 active. Potency, µM (titrated, usually from 28.7 µM), inactives show at the top dose activity change, negative = inhibition, usual class: inhibitors; note: % is set by controls: 0 for no effect and ±100 for the full control effect
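Luciferase-expressing parasites in RBCs, 2% Hct / 0.1% parasitemia final; RPMI 1640 + 0.5% Albumax; 37 C, 5% CO2, one generation; luminescence read-out, lower signal = inhibition.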
Pf growth 96h: P. falciparum growth inhibition at 96 hours | 6.9% of 320,000 active | P. falciparum luciferase reporter growth, 96 h | Potency, µM (titrated, usually from 28.7 µM), inactives show top-dose activity change, negative = inhibition, actives largely listed as inhibitors; note: % is set by controls: 0 for no effect and ±100 for the full control effect
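Two parasite generations (96 h, 37 C, 5% CO2) of compound exposure in infected erythrocytes (0.05% parasitemia, 2% hematocrit). Luciferase-reporter P. falciparum; decreased luminescence indicates inhibited growth, aimed at apicoplast-acting delayed death.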
Vaccinia Venus: inhibitors of vaccinia virus (Venus reporter). Vaccinia virus Venus reporter expression, fluorescence. Potency, µM (series often up to 36.5 µM), for the others: at the highest dose activity change, negative = inhibition, usual class: inhibitors. 0.46% of 330,000 active; calls by dose curve; tested in A549 cells; note: % is set by controls: 0 for no effect and ±100 for the full control effect; nearly all actives have a fitted effect of over 30% in size
VACV mCherry inh: vaccinia inhibition (mCherry reporter); Vaccinia virus mCherry reporter infection, fluorescence; Potency, µM (top dose mostly 36.5 µM), for inactives: at the highest dose activity change, negative = inhibition, actives largely listed as inhibitors; 0.63% of 310,000 active; calls by dose curve; tested in A549 cells; note: % is set by controls: 0 for no effect and ±100 for the full control effect; nearly all actives have a fitted effect of over 35% in size
NS1 inh: inhibitors of influenza NS1 protein function. AID 2326. 0.4% of 270,000 active. Potency, µM (highest dose often 46.1 µM), for the others: at the top dose activity, positive = more growth; calls by dose curve; note: actives are rising curves; nearly all actives have a fitted effect of over 50% in size
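Growth recovery, yeast-based: influenza A NS1 expressed in S. cerevisiae causes slow growth, and suppressors are detected by OD600. The parent strain without NS1 is used as positive control.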
An asterisk follows results filed as active; [ ] = remark or other dose. Unless noted, calls come from the whole dose curve; as a rule, active = well fitted inhibition curve with a large enough effect; inconclusive = small, poorly fitted or top-dose-only effect, or another doubt; inactive = no such curve, though single readings can be large or run the other way. Potency is the fitted concentration of half-maximal effect.

Cc1cc(C)c2c(CN3CCOCC3)cc(=O)oc2c1 was read as HCV inhibitor 9%, Pf growth 48h -6%, Pf growth 96h 5% and NS1 inh -7%.
CCn1c(COc2ccccc2)nnc1SCC(=O)C(C)(C)C was read as HCV inhibitor 6%, Pf growth 48h 12µM*, Pf growth 96h 9.3µM*, Vaccinia Venus -27% and NS1 inh 7%.
Screening CN(c1ccccc1)S(=O)(=O)c1cccc(NC(=O)CN2CCc3ccccc3C2)c1 returned HCV inhibitor -5%, Pf growth 48h -21%, Pf growth 96h 10µM*, Vaccinia Venus -2% and VACV mCherry inh -10%.
For O=C(NCCC1CCCCN1S(=O)(=O)c1cccs1)C(=O)Nc1ccccc1F (stereo not drawn) the results were HCV inhibitor 8.9µM*, Pf growth 48h 3%, Pf growth 96h -5%, Vaccinia Venus -14% and VACV mCherry inh -16%.
`COC(=O)c1sc(S(=O)(=O)N2CCN(c3ccccc3)CC2)c(C(=O)OC)c1C` gave HCV inhibitor 3%, Pf growth 48h inconclusive, Pf growth 96h inconclusive and NS1 inh -5%.
For CO[C@]12C(COC(N)=O)C3=C(C(=O)C(C)=C(N)C3=O)N1CC1NC12 (stereo partly drawn) the results were Pf growth 48h 0.24µM* and Pf growth 96h 0.6µM*.
Screening COc1cccc(CNC(=O)Cc2ccc(NC3=NC4CS(=O)(=O)CC4S3)cc2)c1 (stereo not drawn) returned HCV inhibitor 5%, Pf growth 48h -2%, Pf growth 96h inconclusive, Vaccinia Venus -18%, VACV mCherry inh inactive and NS1 inh 18%.
For COC(=O)C1=C(C(=O)OC)[C@@H]2N(C)c3ccccc3[C@@]23C[C@@H](CO)N(C(=O)NCCBr)C3=N1 the results were HCV inhibitor inconclusive, Pf growth 48h 9.3µM*, Pf growth 96h inconclusive, Vaccinia Venus -3%, VACV mCherry inh inactive and NS1 inh -8%.
For COc1ccccc1N1CCN(CC(=O)c2c(C)[nH]c3cc(C)ccc23)CC1 the results were HCV inhibitor 3%, Pf growth 48h 13µM*, Pf growth 96h 20%, Vaccinia Venus -1%, VACV mCherry inh -14% and NS1 inh -5%.
C=C(C)CNC(=S)NNC(=O)CCn1c2ccccc2c2ccccc21 was read as HCV inhibitor -13%, Pf growth 48h -22%, Pf growth 96h inconclusive, Vaccinia Venus -14%, VACV mCherry inh -5% and NS1 inh -6%.
Screening COCCN(CCOC)S(=O)(=O)c1ccc(C(=O)Nc2ccc(S(=O)(=O)Nc3nccc(C)n3)cc2)cc1 returned HCV inhibitor 22%, Pf growth 48h inconclusive, Pf growth 96h -20%, Vaccinia Venus -9% and VACV mCherry inh -11%.
`CC(C)CCN(CCC(C)C)CC(O)Cn1c2ccccc2c(=O)c2ccccc21` (stereo not drawn) gave HCV inhibitor inconclusive, Pf growth 48h 1.7µM*, Pf growth 96h inconclusive and NS1 inh -7%.
For Clc1cccc(OCc2nc(-c3ccncc3)no2)c1 the results were HCV inhibitor 10%, Pf growth 48h 26%[5.75 µM], Pf growth 96h 119%, Vaccinia Venus -11%, VACV mCherry inh -23% and NS1 inh -1%.
`Cc1c(/C=N/NC(N)=O)c2ccccn2c1C(=O)c1ccncc1` gave HCV inhibitor -8%, Pf growth 48h -3%, Pf growth 96h -4% and NS1 inh 0%.
CCOC(=O)c1c[nH]c2nc(C)ccc2c1=O was read as HCV inhibitor 2%, Pf growth 48h -28%, Pf growth 96h 31%, Vaccinia Venus -3% and VACV mCherry inh -9%.
For O=C(Nc1ccc(Br)cc1)N1C[C@H]2C[C@@H](C1)c1cccc(=O)n1C2 the results were HCV inhibitor 15%, Pf growth 48h -10%, Pf growth 96h inconclusive, Vaccinia Venus -1%, VACV mCherry inh 5% and NS1 inh 3%.
NS(=O)(=O)c1cccc(NC(=O)COc2ccc([N+](=O)[O-])cc2)c1 was read as HCV inhibitor 4%, Pf growth 48h 9.3µM*, Pf growth 96h 119%, Vaccinia Venus -11% and VACV mCherry inh -14%.
`O=C(Nc1ccc(C(=O)NCCCN2CCN(c3ccc(F)cc3)CC2)cc1)C1=CSCCO1` gave HCV inhibitor inconclusive, Pf growth 48h inconclusive, Pf growth 96h 12µM* and NS1 inh 2%.
CN(c1ccc(OC(=O)CC2OC(=O)c3ccccc32)cc1)S(=O)(=O)c1ccccc1 (stereo not drawn) was read as HCV inhibitor -9%, Pf growth 48h -19% and Pf growth 96h inconclusive.
COc1cc2c(-c3cc(Br)ccc3O)nc3c(c(C)nn3-c3ccccc3)c2cc1OC was read as Vaccinia Venus -2% and VACV mCherry inh -7%.
Cc1oc2cc3oc(=O)c(CCC(=O)NCCCn4ccnc4)c(C)c3cc2c1C was read as HCV inhibitor inconclusive, Pf growth 48h 1%, Pf growth 96h inconclusive, Vaccinia Venus -26%, VACV mCherry inh inconclusive and NS1 inh 10%.
COc1cc(NC(=O)c2ccccc2)c(OC)cc1NC(=O)Cc1cccs1 was read as HCV inhibitor inconclusive, Pf growth 48h inconclusive, Pf growth 96h -6%, Vaccinia Venus -9%, VACV mCherry inh inactive and NS1 inh 3%.
For Cc1ccc(C)c(S(=O)(=O)NCc2ccc(C(=O)N3CCCCC3C)cc2)c1 (stereo not drawn) the results were HCV inhibitor -1%, Pf growth 96h 4.1µM* and NS1 inh -3%.
For CCOc1ccc(S(=O)(=O)N(C)c2ccc(OCC(=O)NCC3CCCCC3)cc2)cc1 the results were HCV inhibitor inconclusive, Vaccinia Venus -20% and VACV mCherry inh -22%.
For COc1ccc(F)cc1C(=O)C1CCCN(C(=O)c2ocnc2C)C1 (stereo not drawn) the results were HCV inhibitor 0%, Pf growth 48h 30%, Pf growth 96h 61%, Vaccinia Venus 3%, VACV mCherry inh -21% and NS1 inh 3%.
`O=C(COC(=O)c1ccc(Br)o1)NCc1ccc2c(c1)OCO2` gave HCV inhibitor -7%, Vaccinia Venus -14% and VACV mCherry inh inactive.
CN1C(=O)C(O)N=C(c2ccccc2)c2ccccc21 (stereo not drawn) was read as HCV inhibitor 1%, Pf growth 48h 2%, Pf growth 96h 20%, Vaccinia Venus 5%, VACV mCherry inh -13% and NS1 inh 1%.
COc1ccc(OC)c(C2/C(=C(\O)c3c(C)nc4ccccn34)C(=O)C(=O)N2CCCN(C)C)c1 (stereo not drawn) was read as NS1 inh 6%.
